In PubChem BioAssay (Tox21) one finds Potency and activity change, negative = cytotoxicity data, which are given here for 39 molecules.

Molecules are shown by their SMILES. Inconclusive results are not listed. Entries that show only a call come without a potency. Calls of active or inactive are those of the source. The call rests on the fitted dose curve; in most records, active means well fitted cell-killing curve with a large enough effect in the repeat runs; inconclusive means weak or mixed curves, or effect the other way; inactive means flat fitted curve, though single readings scatter.
Potency means the concentration at half of the fitted maximal effect.

The assay is described as follows: cAMP Responsive Elements (CRE) small molecule agonists, cell-based qHTS assay: qHTS cell viability counter screen (AID 2060914). Further: nearly all actives have a fitted effect of over 50% in size. The settings on record: CRE-bla HEK293T viability, CellTiter-Glo luminescence, 5 h; series mostly up to 92.4 µM. The gist of the method: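 Cells are seeded and incubated 18 h, treated with compounds in DMSO for 3 h, read for the bla reporter, then given CellTiter-Glo; luminescence is measured after 30 min at room temperature.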
(In qHTS, concentration-response curves come from the screen itself.)
In the case of `O=C(O)c1ccc2cc(C(=O)O)ccc2c1`, the Potency result was “inactive”.
Same read-out and setting: in the case of `O=C(O)c1ccc(O)c(O)c1` it was “inactive”; in that of `CC(=O)Oc1cccc2c1C(=O)c1c(OC(C)=O)cc(C(=O)O)cc1C2=O`, “inactive”; in that of `CN(C)C(=O)Oc1cccc([N+](C)(C)C)c1`, “inactive”.
`NC(N)=NC(=O)c1nc(Cl)c(N)nc1N`: the Potency entry is “inactive”.
`C1CCC2(CCCCO2)OC1`: the Potency entry is “inactive”.
The same measure, in the same setting: the result for `Oc1ccc2c(c1)OC[C@@H](N1CCC(O)(c3ccc(F)cc3)CC1)[C@H]2O` reads “inactive”; that for `CCCCCCCCCCCCCCCC(=O)NCCO`, “inactive”.
With `CC1(C)CC(=O)CC(C)(C)N1`, the Potency entry was “inactive”.
For `CC(C)C(C)C`, the Potency entry is “inactive”.
Turning to `O=C(Cl)c1c(Cl)c(Cl)c(C(=O)Cl)c(Cl)c1Cl`, the Potency entry was “inactive”.
Regarding `Clc1nnc(Cl)c2ccccc12`, the Potency entry was “inactive”.
For the molecule `CCCCCCCCCCCCCC(=O)O`, the Potency entry is “inactive”.
For `C#CC(O)CCCCC` (centres undefined), the Potency entry was “inactive”.
As to `CCCCCCCCCCCCCCC(=O)O`, the Potency entry is “inactive”.
Regarding `Nc1ccc2cc(S(=O)(=O)O)ccc2c1`, the Potency result was “inactive”.
As for `COc1ccc(CCN(C)CCCC(C#N)(c2ccc(OC)c(OC)c2)C(C)C)cc1OC` (centres undefined), the Potency result is “inactive”.
On to `CC(C)Nc1ccc(NC(C)C)c2c1C(=O)c1ccccc1C2=O`, for which the Potency result was “inactive”.
As to `CN(C)CCCCCCN(C)C`, the Potency result was “inactive”.
For `Nc1ccc2c(c1)C(=O)c1ccccc1C2=O`, the Potency entry is “inactive”.
For `CC(C)CCCCOC(=O)c1ccccc1C(=O)OCCCCC(C)C`, the Potency entry was “inactive”.
The same measure, in the same setting: the result for `C=CCCCCCCC=C` reads “inactive”; that for `O=S(=O)(O)CCN1CCN(CCO)CC1`, “inactive”.
Turning to `NC(=S)Nc1cccc2ccccc12`, the activity change, negative = cytotoxicity was -4.32% [at 8.39 µM] (inactive).
`CC12CCC(CC1)C(C)(C)O2`: the Potency result is “inactive”.
Consider `COc1ccc(C(=O)N2CCN(CC(=O)N3CCOCC3)CC2)cc1`, for which the Potency entry is “inactive”.
Consider `NCC1CCCC(CN)C1` (centres undefined), for which the Potency result is “inactive”.
Same read-out and setting: in the case of `CCCCCCCCCCCCCC[N+](C)(C)C` it was 52.7 µM (active); in that of `COc1cccc(OC)c1C(=O)N[C@@H]1C(=O)N2[C@@H]1SC(C)(C)[C@@H]2C(=O)O`, “inactive”.
For the molecule `CC(=O)N[C@H]1[C@H]([C@H](O)[C@H](O)CO)OC(C(=O)O)=C[C@@H]1N=C(N)N`, the Potency result was “inactive”.
As to `Nc1nc(-c2ccccc2)cs1`, the Potency result was “inactive”.
As to `CCCCCCCC/C=C\CCCCCCCC(=O)OCCCC`, the activity change, negative = cytotoxicity was -19.4% [at 18.9 µM] (inactive).
In the case of `CN1CCN(c2cc3c(cc2F)c(=O)c(C(=O)O)cn3-c2ccc(F)cc2)CC1`, the Potency result was “inactive”.
Turning to `CC(C)OB(OC(C)C)OC(C)C`, the Potency result was “inactive”.
On the same count and under the same terms, in the case of `C[Si](O[Si](C)(C)C)O[Si](C)(C)C` it was “inactive”; in that of `O=C(O)c1ccco1`, “inactive”; in that of `CC(=O)[C@@]1(O)CC[C@H]2[C@@H]3C[C@H](C)C4=CC(=O)C=C[C@]4(C)[C@@]3(F)[C@@H](O)C[C@@]21C`, “inactive”.
For the molecule `CC(C)c1cccc(C(C)C)c1`, the Potency entry was “inactive”.
Take `CC1=Nc2ccc3ccccc3c2C1(C)C`: the Potency result is “inactive”.
